# Hit rate of the full screen: of about 370,000 compounds, about 3,300 (0.89%) were called active. The sample holds actives, similar compounds and a random draw of the others, so the mix is not that of the screen.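 How the source made its calls: active means activation above the mean of all tested compounds plus 3 SD, computed per campaign excluding outliers beyond control limits (cut at about 13% in these data); inactive means the rest.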
# Target: Kallikrein-7 (Homo sapiens) (UniProt P49862)
# Test: activation of human kallikrein-7 proenzyme – biochemical, fluorescence intensity, primary screen (AID 652039)
# Details: purified proKLK7, EDANS-DABCYL substrate fluorescence; at 7 µM; stronger effect = higher value; 100% is mature enzyme control, 0% vehicle
# Sequence of Kallikrein-7 (Homo sapiens) (P49862 whole entry, looked up): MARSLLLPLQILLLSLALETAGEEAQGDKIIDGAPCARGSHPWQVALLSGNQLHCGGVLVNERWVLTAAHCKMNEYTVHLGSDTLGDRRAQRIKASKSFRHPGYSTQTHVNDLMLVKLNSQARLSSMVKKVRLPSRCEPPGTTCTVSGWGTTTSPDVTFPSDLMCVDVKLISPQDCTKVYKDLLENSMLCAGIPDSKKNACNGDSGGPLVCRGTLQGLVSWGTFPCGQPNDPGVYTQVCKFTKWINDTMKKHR
row,Structure (SMILES),activation
1,CCCCCC(=O)Nc1ccc(S(=O)(=O)Nc2ccc(Cl)nn2)cc1,-0.08% (inactive)
2,C[C@@H](Nc1nc(-c2ccccc2)nc2c1oc1ccccc12)C(=O)O,-0.64% (inactive)
3,O=C(/C=C/c1cn(-c2ccccc2)nc1-c1ccc2c(c1)OCCO2)NCCCN1CCOCC1,-1.99% (inactive)
4,CC(C)(C)OC(=O)c1c(N)n(CCCN2CCCC2=O)c2nc3ccccc3nc12,62.5% (active)
5,Cc1ccc(NC(=O)Nc2cc(C)nn2-c2ccccc2)cc1,0.53% (inactive)
6,COC(=O)C1CN(Cc2cn(Cc3ccc(F)cc3)nn2)CCS(=O)(=O)N1Cc1ccc(Cl)cc1 (stereo not given),-0.37% (inactive)
7,Cn1cccc1/C=N/NC(=O)CNc1cccc2ccccc12,22.8% (active)
8,C=CCCC(=O)Nc1nc(C)c(-c2csc(Nc3ccc(Cl)cc3)n2)s1,-1.66% (inactive)
9,CN(C(N)=NC(=O)/C=C/c1ccccc1)C(C#Cc1ccccc1)Cc1ccccc1 (stereo not given),-0.15% (inactive)
10,CCOC(=O)c1c(NC(=S)Nc2ccccc2)sc2c1CCN(C)C2,33.8% (active)
11,COc1cc(/C=N\NC(=O)c2nonc2N)c(OC)cc1Br,163% (active)
12,Cc1nn(Cc2ccccc2)c(C)c1C(=O)NCCCN1CCCC1=O,-0.1% (inactive)
13,COc1ccccc1CNC(=O)COC(=O)CNS(=O)(=O)c1ccc(NC(C)=O)cc1,-0.12% (inactive)
14,Cc1ccc(C(=O)N(Cc2ccccn2)CC2CCCO2)cc1 (stereo not given),-0.88% (inactive)
15,CC(c1ccc(N)cc1)c1cn(C)c2ccccc12 (stereo not given),0.46% (inactive)
16,COc1cc(NC(=O)c2ccccc2NS(=O)(=O)c2ccc(Cl)s2)cc(OC)c1,0.45% (inactive)
17,COc1ccc2c3c(c(=O)oc2c1OCC(=O)C(C)(C)C)CCCC3,2.75% (inactive)
18,Cc1nn2c(=O)cc(COC(=O)c3ccc(NC(=O)C(C)(C)C)cc3)nc2s1,-0.47% (inactive)
19,N#Cc1nc(Cc2cccc3ccccc23)oc1NCc1ccc2c(c1)OCO2,0.74% (inactive)
20,COC(=O)[C@@]12CCCCC3=C1N(CCC3)C(=O)[C@H]2CC(=O)NCc1cccc2ccccc12,0.65% (inactive)
21,COC(=O)[C@]12C[C@H](CC(=O)N3CCOCC3)C(=O)N(Cc3ccc(Cl)cc3Cl)C1=C[C@H](C(C)C)O[C@@H]2C1CC1,0.16% (inactive)
22,c1cc(-c2ccc3[nH]ccc3c2)n2ccnc2c1,3.83% (inactive)
23,Clc1ccc(-c2cccc3nccn23)cc1,25% (active)
24,COc1cccc2cc(C(=O)N3CCN(C(=O)c4ccccc4)CC3)c(=O)oc12,-0.14% (inactive)
25,CN(C)C(=O)c1nc2ccc(Cl)cn2c1CN1CCN(c2ncccn2)CC1,-1.33% (inactive)
